From PubChem BioAssay
Activity calls are given as the source filed them. No stated cut-off is given here; in the data, active means fold change permeability below about 0.7 or above about 1.3; inactive means in between.

Assay: modulators of brain endothelial barrier permeability, primary screen, cell-based, FITC-avidin fluorescence, HTS (AID 1963498); further: test concentration not given here
Details: actives lie on both sides

| Compound | fold change permeability |
| --- | --- |
| CC1=C(/C=C/C(C)=C/C=C/C(C)=C\C(=O)O)C(C)(C)CCC1 | 1.4 (active) |
| CN=C(N)NCCC[C@H](N)C(=O)O | 0.8 (inactive) |
| Brc1c(Br)c(Br)c2[nH]cnc2c1Br | 1.2 (inactive) |
| NC(=Nc1ccc(OCCCCCOc2ccc(N=C(N)c3ccccc3)cc2)cc1)c1ccccc1 | 1 (inactive) |
| CCCCCN(CCCCC)C(=O)C(CCC(=O)O)NC(=O)c1ccc(Cl)c(Cl)c1 (centres undefined) | 1.4 (active) |
| Cc1cc(CN2CCN(c3c(Br)cnc4nc(-c5ccc(N6CCN(C)CC6)cc5)[nH]c34)CC2)no1 | 1.4 (active) |
| NNC(=O)CSc1nc2scc(-c3ccccc3)c2c(=O)n1-c1ccccc1 | 1.2 (inactive) |
| Cc1c(C(=O)N2CCOc3ccc(-c4ccc(N)nc4)cc3C2)ccc(S(C)(=O)=O)c1F | 1.2 (inactive) |
| Cn1ccc2cc3c(cc21)CCN3C(=O)Nc1cccnc1 | 1.4 (active) |
| NS(=O)(=O)C#Cc1ccccc1 | 1.8 (active) |
| CC(=O)Nc1ccc(C(=O)Nc2ccc(F)cc2N)cc1 | 0.8 (inactive) |
| COC(=O)[C@@H](N)Cc1ccc(O)c(O)c1 | 1 (inactive) |
| O=c1c(O)c(-c2ccc(O)cc2O)oc2cc(O)cc(O)c12 | 0.7 (active) |
| CC(C)(O)[C@@H]1CC[C@](C)([C@H]2[C@@H](O)C[C@@]3(C)[C@@H]4C[C@H](O)[C@H]5C(C)(C)[C@@H](O)CC[C@@]56C[C@@]46CC[C@]23C)O1 | 1 (inactive) |
| C/C(=C\c1ccc(C(=O)O)cc1)c1ccc2c(c1)C(C)(C)CCC2(C)C | 1.7 (active) |
| COc1cccc(OC)c1OCCNCC1CSc2ccccc2O1 (centres undefined) | 1.1 (inactive) |
| CCc1ccc(/C=C2/SC(=S)NC2=O)cc1 | 1.4 (active) |
| CCCCCC[C@@H]([C@@H](C)O)n1cnc2c(N)ncnc21 | 0.7 (active) |
| NC(=O)c1cn(Cc2c(F)cccc2F)nn1 | 0.9 (inactive) |
| N[C@H](C(=O)O)[C@H](Cc1ccccc1)C(=O)O | 1.2 (inactive) |

| Compound | fold change permeability |
| --- | --- |
| COc1ccc(-n2c(SCc3nc(-c4ccc(C)cc4)no3)nnc2-c2ccncc2)cc1 | 0.8 (inactive) |
| CC(=O)OCC(=O)[C@@]1(O)CC[C@H]2[C@@H]3CCC4=CC(=O)CC[C@]4(C)[C@H]3C(=O)C[C@@]21C | 0.9 (inactive) |
| CC(=O)c1ccc(S(=O)(=O)NC(=O)NC2CCCCC2)cc1 | 1.1 (inactive) |
| NCCCCNCCCN | 0.7 (active) |
| O=c1onc2cnc3ccccc3n12 | 1.1 (inactive) |
| CC(=O)Oc1cc(C(F)(F)F)ccc1C(=O)O | 0.8 (inactive) |
| COc1ccc(Cc2nn3c([C@@H](CCCc4ccccc4)[C@@H](C)O)nc(C)c3c(=O)[nH]2)cc1OC | 1.1 (inactive) |
| COc1ccc(C2(CNC(=O)c3ccc(NC(=O)c4ccco4)cc3)CCOCC2)cc1 | 0.7 (active) |
| CCN(CC)S(=O)(=O)Nc1cccc(-c2ccc3c(NC(=O)C4CC4)n[nH]c3c2)c1 | 1.6 (active) |
| N[C@H](C(=O)O)[C@H](O)c1ccc(O)c(O)c1 | 0.9 (inactive) |
| O=c1[nH]c2ccccc2n1CCN1CCN(c2cccc(C(F)(F)F)c2)CC1 | 1.5 (active) |
| Cc1ccc(S(=O)(=O)/C=C/C#N)cc1 | 1.1 (inactive) |
| C#CCN(C)Cc1ccccc1 | 0.6 (active) |
| Cc1cccc(C#Cc2ccccc2)n1 | 0.9 (inactive) |
| CCN(CC)CCOC(=O)c1cc(Cl)c(N)cc1OC | 1.1 (inactive) |
| Cc1[nH]c(=O)c(C#N)cc1-c1ccc2nccn2c1 | 0.8 (inactive) |
| CN(C)[C@@H]1C(=O)C(C(N)=O)=C(O)[C@@]2(O)C(=O)C3=C(O)c4c(O)ccc(Cl)c4[C@@H](O)[C@H]3C[C@@H]12 | 1 (inactive) |
| O=C(O)c1cccnc1Nc1cccc(C(F)(F)F)c1 | 0.9 (inactive) |
| NC1=NCC2c3ccccc3Cc3ccccc3N12 (centres undefined) | 0.8 (inactive) |
